Out of some 360,000 compounds screened, about 2,600 (0.72%) were called active. The list comes from a sample in which actives are over-represented; it also holds similar structures and randomly drawn compounds. Unmarked numbers belong to inactive results.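 The calls were made as follows: active = inhibition of the luminescence signal of 40% or more relative to plate controls, in a single-dose primary screen at 18.75 µM; inactive = the rest.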
Assay: blockers of HIF-2a driven luciferase – luminescence, 786-0 RCC cells, primary screen (AID 624352)
Details: 786-0 RCC cells HIF-2a reporter, overnight, at 18.8 µM, active compounds read high

| SMILES | inhibition |
| --- | --- |
| O=C(OC1CCOC1=O)c1cccc(S(=O)(=O)Nc2ccc(F)cc2)c1 (stereo unspecified) | 14.8% |
| CS(=O)(=O)N(Cc1ccc(Cl)cc1)c1ccc(C(=O)NCCSCc2ccco2)cc1 | 43.2% (active) |
| Cc1cc(C(=O)COC(=O)CNC(=O)c2ccc(F)cc2)c(C)n1Cc1ccco1 | -47.3% |
| O=C(NCCC(=O)N1O[C@@H]2C=C[C@H]1C2)OCC1c2ccccc2-c2ccccc21 | 3.4% |
| O=C(NNC(=S)NCCCN1CCOCC1)c1ccncc1 | 9.32% |
| C=CCN1C(=NC(=O)COc2ccccc2)SC2CS(=O)(=O)CC21 (stereo unspecified) | 4.93% |
| CCN(C(=O)CSc1nnnn1-c1ccccc1OC)C1CCS(=O)(=O)C1 (stereo unspecified) | -1.01% |
| CCOC(=O)C1(Cc2ccccc2C)CCCN(C(=O)c2ccc(COC)o2)C1 (stereo unspecified) | -190% |
| Cc1nnc(NC(=O)CSc2nccn2-c2cccc(C)c2C)s1 | 7.22% |
| CN(C)CCn1c2c(c(SCC(=O)Nc3ccccc3C(F)(F)F)nc1=O)CCCC2 | 11.7% |
| C=CCNC(=O)C1CC2c3ccccc3C1c1ccccc12 (stereo unspecified) | 15.4% |
| C[C@H](CO)N1C[C@H](C)[C@@H](CN(C)C(=O)c2cccc(F)c2)Oc2cc(-c3cncnc3)ccc2S1(=O)=O | 9.48% |
| CCCCSc1[nH]c(=O)c(C(=O)OCC)cc1C#N | 5.92% |
| COc1ccc(C(=O)COC(=O)CN2C(=O)C3CC=CCC3C2=O)c(OC)c1 (stereo unspecified) | -7.43% |
| COc1ccc(CC(N)c2csc(NC(=O)NC(c3ccccc3)c3ccccc3)n2)cc1 (stereo unspecified) | 4.75% |
| CN1C(=O)c2ccc(NC(=O)C3CCCCC3)cc2C1=O | -8.6% |
| CCN1CCN(CCNC(=O)c2ccc3c(c2)NC(=O)/C(=C\c2cccc(Cl)c2)S3)CC1 | 90.6% (active) |
| CC(C)OCCCNC(=S)N1CCC(C(=O)c2ccc3c(c2)OCCO3)CC1 | -5.91% |
| CC(C)C(=O)NC(NC(=S)NC1CCS(=O)(=O)C1)C(Cl)(Cl)Cl (stereo unspecified) | -1.77% |
| O=C(/C=C/c1ccc(Cl)c([N+](=O)[O-])c1)c1ccc(O)cc1 | 79% (active) |
| COCCNC(=O)c1ccc2c(c1)ncn2-c1ccc(C)c(Cl)c1 | -31.7% |
| Cc1cccc(NC(=O)c2nc(S(=O)(=O)Cc3ccccc3)ncc2Cl)c1 | 86.7% (active) |

| SMILES | inhibition |
| --- | --- |
| COc1ccc2nc(-c3ccccn3)ccc2c1 | -77.1% |
| C[C@]12c3[nH]c4ccc(Cl)cc4c3CCN1C(=O)[C@@H](CC(=O)NCCCn1ccnc1)C[C@@H]2C(=O)N1CCOCC1 | 6.91% |
| CC(=O)c1cccc(-c2ccc(CN3C(CC(C)C)C(=O)N(Cc4cn(CC5CCCCC5)nn4)CCS3(=O)=O)cc2)c1 (stereo unspecified) | 4.21% |
| CC1CC(=O)Nc2ccccc2N1C(=O)COc1ccc2cc(Br)ccc2c1 (stereo unspecified) | 10.2% |
| Cc1ccc(S(=O)(=O)N(CC(=O)Nc2cccc([N+](=O)[O-])c2)Cc2ccc(Cl)cc2)cc1 | 8.15% |
| Cc1[nH]c2ccccc2c1C(=O)c1cc([C@H](NC(=O)OC(C)(C)C)C(C)C)sc1N | 2.29% |
| Clc1ccc2nc(-c3ccccc3)nc(C(Cl)Cl)c2c1 | 57.1% (active) |
| Cc1nnnn1/C(=C\c1ccccc1)C(=O)OCC(=O)N1CC2(C)CC1CC(C)(C)C2 (stereo unspecified) | 50.7% (active) |
| OCCNCCCCOc1ccccc1F | -0.6% |
| CN(c1ccc2nc3ccccc3c(=O)n2n1)C1CCCCC1 | 78.2% (active) |
| NS(=O)(=O)c1ccc(CNC(=O)c2ccc(Cl)cc2[N+](=O)[O-])cc1 | 2.46% |
| O=C1/C(=C\c2ccc([N+](=O)[O-])cc2)CS(=O)(=O)C/C1=C/c1ccc([N+](=O)[O-])cc1 | 92.6% (active) |
| COc1ccccc1C(=O)c1ccccc1C(=O)c1ccccc1 | 12% |
| CC1(C(=O)NS(=O)(=O)c2cccc(OC(F)F)c2)CCN1C(=O)COc1ccc(Cl)cc1 (stereo unspecified) | 6.16% |
| C=CCOc1ccccc1CNn1c(C)n[nH]c1=S | 21.3% |
| CCN(CC)c1ccc(NC(=O)CCc2nnc3ccc(N4CCCCC4)nn23)c(C)c1 | -2.16% |
| CN1OC[C@@H]2CN(S(=O)(=O)c3cccc(C(F)(F)F)c3)[C@H](c3ccc(-c4cc5ccccc5o4)cc3)C[C@@H]21 | 50.8% (active) |
| Cc1cc(C)c(NC(=O)c2oc3ccccc3c2COc2ccccc2)c(C)c1 | 1.23% |
| CC1CN(C(=O)COC(=O)c2cccc(NS(=O)(=O)c3ccccc3)c2)CC(C)O1 (stereo unspecified) | 10.2% |
| COc1ccc(NC(=O)/C(Cl)=C(/Cl)S(=O)Cc2ccc(C)cc2)cn1 (stereo unspecified) | 90.8% (active) |
| CN(CCc1ccccc1)C(=O)c1cccc(NC(=O)Cc2cccc(NC(=O)C3CCCN(C(=O)CCc4ccccc4)C3)c2)c1 (stereo unspecified) | 1.76% |
| NCCCCCC(=O)N/N=C/c1ccc2nccnc2c1 | 7.39% |

| SMILES | inhibition |
| --- | --- |
| Cc1cccc(NC(=O)C2CCCN(C(=O)NCc3ccccc3)C2)c1C (stereo unspecified) | 0.73% |
| CN(C)c1nc2n(c(=O)n1)CCO2 | 6.35% |
| O=C(Nc1ccc2c(c1)OCO2)C1CC(c2c(F)cccc2Cl)=NO1 (stereo unspecified) | -228% |
| Cc1ccc(-c2cn3cc(C)ccc3n2)cc1 | 71.3% (active) |
| CCC/C(O)=C1\C(=O)CC(C)(C)CC1=Nc1ccccc1OC | 10% |
| COc1ccc(C2C(C#N)=C(N)Oc3n[nH]c(C)c32)cc1CN1CCN(c2ccc(F)cc2)CC1 (stereo unspecified) | 16.6% |
| Cc1cc(NC(=O)COc2ccccc2C#N)no1 | -198% |
| COc1ccc(CCNC(=O)C(=O)NCC2OCCN2S(=O)(=O)c2ccc(F)cc2)cc1OC (stereo unspecified) | -5.35% |
| CCOC(=O)N1CCC(=NNC(N)=O)CC1 | 9.05% |
| CCc1c(N=O)c(-c2ccccc2)n(O)[n+]1[O-] | -2.82% |
| OC(c1ccccc1)c1nccn1Cc1ccccc1 (stereo unspecified) | 6.44% |
| COCCn1c(SCC(=O)Nc2nc(C)cs2)nnc1C(C)C | 9.65% |
| CCOCCc1c(O)nc(SCC(=O)NCc2ccco2)[nH]c1=O | 11% |
| Cc1n[nH]c(C)c1S(=O)(=O)N1CCCC(C(=O)Nc2ccc(Br)cc2)C1 (stereo unspecified) | 10.9% |
| CCN(CC)CCOc1ccc2c(c1)C(=NNC(=O)c1ccccn1)c1cc(OCCN(CC)CC)ccc1-2 | 13.8% |
| CC(C)C[C@@H](N)c1nnc(SCC(=O)c2ccc(Cl)cc2)o1 | 56.9% (active) |
| COc1ccc(-c2nc(-c3ccccc3)no2)c(OC)c1 | 58.9% (active) |
| CC(C)(C)c1cc(C(=O)N/N=C/c2ccc([N+](=O)[O-])s2)n[nH]1 | 80.5% (active) |
| COc1cc(C2C(C(=O)c3sc(C)nc3C)=C(O)C(=O)N2CCN(C)C)cc(OC)c1OC (stereo unspecified) | 17.5% |
| COc1ccc(C(=O)/C=C/c2ccc(-c3ccccc3)cc2)cc1CSCC(=O)O | 67.7% (active) |
| O=C(Nc1ccccc1Cl)/C(Cl)=C(\Cl)S(=O)c1ccccc1 (stereo unspecified) | 95.4% (active) |
| CN(C)CCNC(=O)c1ccc(Cl)c2cc3ccccc3nc12 | 43.6% (active) |

| SMILES | inhibition |
| --- | --- |
| COc1ccc(C2/C=C\CN(CC(C)C)CC(=O)N2Cc2ccc(F)cc2)cc1 (stereo unspecified) | 4.31% |
| O=C(CCCN1C(=O)C(c2ccccc2)Oc2cccnc21)Nc1ccccc1Br (stereo unspecified) | 12.9% |
| C[C@@H](NC(=O)[C@@H]1Cc2ccccc2CN1)C(=O)NC1CCCC1 | -3.06% |
| COc1ccc(C)cc1-n1nnnc1SCC(=O)c1cc(C)n(Cc2ccco2)c1C | -49.1% |
| COc1ccc(Nc2ncnc3ccc(Br)cc23)c(OC)c1 | 75.3% (active) |
| O=C(CNCc1ccco1)Nc1cc(S(=O)(=O)N2CCOCC2)ccc1N1CCCC1 | 12.6% |
| COc1ccc(NC(=O)C2C3C=CC(C3)C2C(=O)NCc2ccccn2)c(OC)c1 (stereo unspecified) | 10.9% |
| COC(=O)c1c(NC(=O)CCCC(=O)O)sc2c1CCCCC2 | 50.8% (active) |
| CCC(C)(C)c1ccc(Oc2ccc(NC(=O)COC(=O)C3=COCCO3)cc2)cc1 | 82.3% (active) |
| Cc1cc(NS(=O)(=O)c2ccc(NC(=S)NC(=O)c3ccc(F)cc3Cl)cc2)no1 | 21.4% |
| O=C(Nc1ccc2c(c1)OCCO2)C1CCCC1 | 41.3% (active) |
| CN1OC[C@@H]2CN(S(=O)(=O)c3cccc4ccccc34)[C@H](c3ccc(N4CCCCC4)cc3)C[C@@H]21 | 7.35% |
| C/C(=N\NS(=O)(=O)c1ccc(Cl)cc1)c1ccc(NC(=O)c2ccco2)cc1 | -80.3% |
| COc1cc2c(C(=O)O)c(C)n(C)c2c2ccccc12 | -195% |
| COC(=O)CSc1nc2c(c(C3CC=CCC3)c1C#N)CCC2 (stereo unspecified) | 0.0766% |
| COc1cc(C(=O)OCC(=O)NC(C)CCc2ccccc2)cc(OC)c1OC (stereo unspecified) | 26.2% |
| CCc1ccc(Oc2nc([N+](=O)[O-])nn2C)cc1 | -0.728% |
| NS(=O)(=O)c1cc2c(cc1Cl)NC(C(Cl)Cl)NS2(=O)=O (stereo unspecified) | 2.3% |
| Cc1ccc(CC(=O)N(C)CC(=O)N(CC(C)C)c2c(N)n(CC(C)C)c(=O)[nH]c2=O)cc1C | 10.3% |
| COc1ccccc1/C=C/C(=O)NC1CC2CCC1C2 (stereo unspecified) | -129% |
| O=c1c(-c2ccccc2Cl)c[nH]n1-c1ccccc1 | -21.8% |
| Cc1ccc(CNC(=O)COc2ccc(S(=O)(=O)NC(C)C)cc2)cc1 | -0.52% |

| SMILES | inhibition |
| --- | --- |
| CN(C)C(=O)c1ccc(NC(=O)c2ccccc2-c2ccccc2)cc1 | 19.3% |
| O=C(c1ccccc1)c1cccn1CC(=O)N1CCN(c2ccc(F)cc2)CC1 | 12.9% |
| CCOc1cc(/C=N/NC(=O)OC)ccc1OCCSc1ccc(Cl)cc1 | -1.68% |
| COc1ccc2c(C)c(CCC(=O)NC3CC3)c(=O)oc2c1C | -156% |
| Cc1ccc(NNC(=O)c2cccs2)cc1Cl | -22.8% |
| OCCC#Cc1ccc(N2C(c3ccsc3)=Cc3ccc(F)cc3C2c2c[nH]c3ccccc23)cc1 (stereo unspecified) | -21.5% |
| CCc1cccc(NC(=O)CCCN2C(=O)C(c3ccccc3)Oc3cccnc32)c1 (stereo unspecified) | 9.51% |
| CCCN1C2CCCC1CC(NC(=O)NC13CC4CC(CC(C4)C1)C3)C2 (stereo unspecified) | 19.4% |
| CCN1CCN(C(=O)C2(NC(=O)Nc3cccc(F)c3)CCCCC2)CC1 | 9.23% |
| COc1ccc(CCNC(=O)Nc2ccc3c(c2)c(=O)n(C)n3C)cc1OC | 3.46% |
| O=C(C[n+]1ccc2c(c1)nnn2-c1ccccc1)c1ccc(Cl)cc1 | -14.6% |
| COc1ccc(C(=O)NCC(c2ccco2)N2CCc3ccccc32)cc1OC (stereo unspecified) | 23% |
| CCSc1sc(CC)cc1C=O | 18.8% |
| COc1ccc(-c2nc3ccc(Br)cn3c2Cc2ccc(C)cc2)cc1OC | -137% |
| COc1ccccc1CN1CC(C(=O)NCCc2cn[nH]c2)CCC1=O (stereo unspecified) | 11.7% |
| COc1ccccc1CNC(=O)COc1ccc(C)nc1[N+](=O)[O-] | -1.54% |
| CCCNC(=O)C1(C)CCCN(Cc2c(C)nn(-c3ccccc3)c2C)C1 (stereo unspecified) | 6.85% |
| CC(=O)Nc1c2c(nn1-c1ccc(C)cc1C)CS(=O)C2 (stereo unspecified) | 4.45% |

From PubChem BioAssay AID624352 (Sanford-Burnham Center for Chemical Genomics, 2012)
